{"source": "PubChem BioAssay (EPA / NIEHS)", "note": "Inconclusive results are not listed. The source made the active and inactive calls. Rule for the calls, unless noted: active = hit-call score of the fitted dose curve at least 0.9, where 1 is the maximum; inactive = score below 0.9."}
{"system": "SRY-box transcription factor 2 (SOX2) Protein Expression, Deisenroth Lab, SOX2 (gene 6657)", "experiment": "CCTE_Deisenroth_DEVTOX-GLR_legacy_Sox2: (Legacy) CCTE's DevTox GLR-Endo Assay Evaluation of SRY-box transcription factor 2 (SOX2) Protein Expression, Deisenroth Lab (AID 2284346)", "outline": "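RUES2-GLR human pluripotent cells were differentiated for 48 h with two chemical doses 24 h apart, over 1 nM-200 uM. Sox2+ cells were those above 5x BMAD of the endoderm-control median; percent Sox2+ minus the 0.2% DMSO median was used, from n=4 replicates.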"}
{"smiles": "Cc1cn([C@H]2C=C[C@@H](CO)O2)c(=O)[nH]c1=O", "outcome": "inactive"}
{"smiles": "CC(=O)CC(c1ccccc1)c1c(O)c2ccccc2oc1=O", "note": "(stereo unspecified)", "outcome": "inactive"}
{"smiles": "O=C1NC(=O)C(c2ccccc2)(c2ccccc2)N1", "outcome": "inactive"}
{"smiles": "O=C(O)c1cccnc1", "outcome": "inactive"}
{"system": "SRY-box transcription factor 17 (SOX17) Protein Expression, Deisenroth Lab, SOX17 (gene 64321)", "experiment": "CCTE_Deisenroth_DEVTOX-GLR_Endo_SOX17: CCTE's DevTox GLR-Endo Assay Evaluation of SRY-box transcription factor 17 (SOX17) Protein Expression, Deisenroth Lab (AID 2284413)", "outline": "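RUES2-GLR human pluripotent cells were differentiated toward endoderm for 48 h and received two compound doses 24 h apart (1 nM - 200 uM, 10 points). High-content imaging of fixed cells gave the percent SOX17+ cells per cell count, expressed as percent change versus 0.2% DMSO.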"}
{"smiles": "Cc1cn([C@H]2C=C[C@@H](CO)O2)c(=O)[nH]c1=O", "outcome": "inactive"}
{"smiles": "CC(=O)CC(c1ccccc1)c1c(O)c2ccccc2oc1=O", "note": "(stereo unspecified)", "AC50": "100 µM (active)"}
{"smiles": "O=C1NC(=O)C(c2ccccc2)(c2ccccc2)N1", "outcome": "inactive"}
{"smiles": "O=C(O)c1cccnc1", "outcome": "inactive"}
{"system": "Brachyury (BRA) Protein Expression, TBXT (gene 6862)", "experiment": "CCTE_Deisenroth_DEVTOX-GLR_Endo_BRA: CCTE's DevTox GLR-Endo Assay Evaluation of Brachyury (BRA) Protein Expression, Deisenroth Lab (AID 2284417)", "description": "CCTE_Deisenroth_DEVTOX-GLR_Endo assay is a cell-based, multiplex-readout assay that uses RUES2-GLR, a human pluripotent cell line, with measurements taken at 48 hours after chemical dosing in a 384-well microplateCCTE_Deisenroth_DEVTOX-GLR_Endo_BRA is 1 of 4 assay components calculated from the CCTE_Deisenroth_DEVTOX-GLR_Endo assay and it measures the percentage of cells in an mesoderm state. Using a type of inducible fluorescent protein reporter, gain-of-signal activity can be used to understand changes in gene expression with fluorescent microscopy. The percentage of BRA+ cells are determined by calculating the number of BRA+ cells divided by the cell count. To generalize the intended target to other relatable targets, this assay component is annotated to the transcription factor intended target family, where the subfamily is T-box protein.Data from the assay component CCTE_Deisenroth_DEVTOX-GLR_Endo_BRA was analyzed as 1 assay endpoint. The endpoint is the percent BRA+ cell population minus the 0.2% DMSO control in the CCTE_Deisenroth_DEVTOX-GLR_Endo assay. Furthermore, this assay endpoint can be referred to as a secondary readout, because this assay has produced multiple assay endpoints where this one serves as a measure of mesoderm differentiation.\nAll assay protocols are aligned to the DevTox GLR-Endo assay workflow. Cells are seeded into 384-well microplates for 24 hours prior to initiating differentiation in defined media for a total duration of 48 hours. A total of two chemical exposures are administered in 24-hour intervals during the 48-hour differentiation period. At the assay termination point, cells are fixed and stained with a fluorescent dye demarcating the nucleus. High-content imaging is used to acquire brightfield and fluorescent channel images across 5 fields per well. Cell identification and mean biomarker fluorescence intensities are calculated with image analysis software to determine the total cell counts for viability assessment and the biomarker expression frequency for each lineage-dependent assay. A typical experimental design tests a 10-point concentration series (1 nM - 200 uM) for 28 compounds in single technical replicate. Assay plate controls include non-differentiated pluripotent cells (baseline control), lineage-specific differentiated cells (differentiation control), and DMSO solvent exposed differentiated cells (solvent control). Experiments typically comprise a minimum of four experimental replicates (n=4)."}
{"smiles": "Cc1cn([C@H]2C=C[C@@H](CO)O2)c(=O)[nH]c1=O", "outcome": "inactive"}
{"smiles": "CC(=O)CC(c1ccccc1)c1c(O)c2ccccc2oc1=O", "note": "(stereo unspecified)", "AC50": "1.45e-06 µM (active)"}
{"smiles": "O=C1NC(=O)C(c2ccccc2)(c2ccccc2)N1", "AC50": "100 µM (active)"}
{"smiles": "O=C(O)c1cccnc1", "outcome": "inactive"}
{"system": "not listed separately", "experiment": "CCTE_Deisenroth_DEVTOX-GLR_Endo_CellCount: Viability Assessment in CCTE's DevTox GLR-Endo Assay, Deisenroth Lab (AID 2284420)", "outline": "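RUES2-GLR human pluripotent cells seeded 24 h, then differentiated 48 h with two chemical exposures at 24 h intervals (10-point, 1 nM - 200 uM). Fixed, nuclear-stained, imaged; nuclei counts give % change in cell count versus 0.2% DMSO.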"}
{"smiles": "Cc1cn([C@H]2C=C[C@@H](CO)O2)c(=O)[nH]c1=O", "outcome": "inactive"}
{"smiles": "CC(=O)CC(c1ccccc1)c1c(O)c2ccccc2oc1=O", "note": "(stereo unspecified)", "outcome": "inactive"}
{"smiles": "O=C1NC(=O)C(c2ccccc2)(c2ccccc2)N1", "outcome": "inactive"}
{"smiles": "O=C(O)c1cccnc1", "outcome": "inactive"}
{"system": "SRY-box transcription factor 17 (SOX17) Protein Expression, Deisenroth Lab, SOX17 (gene 64321)", "experiment": "CCTE_Deisenroth_DEVTOX-GLR_Pluri_SOX17: CCTE's DevTox GLR-Pluri Assay Evaluation of SRY-box transcription factor 17 (SOX17) Protein Expression, Deisenroth Lab (AID 2284427; active = hit-call score of the fitted dose curve at least 0.9, where 1 is the maximum)", "outline": "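RUES2-GLR human pluripotent cells were seeded 24 h, then differentiated 48 h in defined media with two chemical exposures 24 h apart (10-point series, 1 nM - 200 uM). Fixed, nuclear-stained cells were imaged; %SOX17+ cells minus 0.2% DMSO control reported.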"}
{"smiles": "Cc1cn([C@H]2C=C[C@@H](CO)O2)c(=O)[nH]c1=O", "outcome": "inactive"}
{"smiles": "CC(=O)CC(c1ccccc1)c1c(O)c2ccccc2oc1=O", "note": "(stereo unspecified)", "outcome": "inactive"}
{"smiles": "O=C(O)c1cccnc1", "outcome": "inactive"}
{"system": "SRY-box transcription factor 2 (SOX2) Protein Expression, Deisenroth Lab, SOX2 (gene 6657)", "experiment": "CCTE_Deisenroth_DEVTOX-GLR_Pluri_SOX2: CCTE's DevTox GLR-Pluri Assay Evaluation of SRY-box transcription factor 2 (SOX2) Protein Expression, Deisenroth Lab (AID 2284428)", "outline": "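Human pluripotent RUES2-GLR cells were seeded 24 h, then differentiated 48 h in defined media with two chemical doses at 24-h intervals (10-point, 1 nM–200 uM). Nuclear-stained cells were imaged; SOX2+ cells/cell count gave percent change versus 0.2% DMSO control.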"}
{"smiles": "Cc1cn([C@H]2C=C[C@@H](CO)O2)c(=O)[nH]c1=O", "outcome": "inactive"}
{"smiles": "CC(=O)CC(c1ccccc1)c1c(O)c2ccccc2oc1=O", "note": "(stereo unspecified)", "outcome": "inactive"}
{"smiles": "O=C1NC(=O)C(c2ccccc2)(c2ccccc2)N1", "AC50": "150 µM (active)"}
{"smiles": "O=C(O)c1cccnc1", "outcome": "inactive"}
{"system": "Brachyury (BRA) Protein Expression, Deisenroth Lab, TBXT (gene 6862)", "experiment": "CCTE_Deisenroth_DEVTOX-GLR_Pluri_BRA: CCTE's DevTox GLR-Pluri Assay Evaluation of Brachyury (BRA) Protein Expression, Deisenroth Lab (AID 2284429; active = hit-call score of the fitted dose curve at least 0.9, where 1 is the maximum)", "outline": "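RUES2-GLR human pluripotent cells differentiated 48 hours with two chemical exposures 24 hours apart, 10-point series 1 nM–200 uM. Fixed, nuclear-stained, imaged; endpoint is percent BRA+ cells minus 0.2% DMSO control.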"}
{"smiles": "Cc1cn([C@H]2C=C[C@@H](CO)O2)c(=O)[nH]c1=O", "outcome": "inactive"}
{"smiles": "CC(=O)CC(c1ccccc1)c1c(O)c2ccccc2oc1=O", "note": "(stereo unspecified)", "outcome": "inactive"}
{"smiles": "O=C1NC(=O)C(c2ccccc2)(c2ccccc2)N1", "AC50": "152 µM (active)"}
{"smiles": "O=C(O)c1cccnc1", "outcome": "inactive"}
{"system": "not listed separately", "experiment": "CCTE_Deisenroth_DEVTOX-GLR_Pluri_CellCount: Viability Assessment in CCTE's DevTox GLR-Pluri Assay Evaluation of Total Cell Counts, Deisenroth Lab (AID 2284430)", "outline": "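RUES2-GLR human pluripotent cells, seeded 24 h, then differentiated 48 h with two chemical exposures 24 h apart; 10-point series 1 nM - 200 uM. Fixed, nuclear-stained, imaged (5 fields/well); nuclei count as % change vs 0.2% DMSO.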"}
{"smiles": "Cc1cn([C@H]2C=C[C@@H](CO)O2)c(=O)[nH]c1=O", "outcome": "inactive"}
{"smiles": "CC(=O)CC(c1ccccc1)c1c(O)c2ccccc2oc1=O", "note": "(stereo unspecified)", "outcome": "inactive"}
{"smiles": "O=C1NC(=O)C(c2ccccc2)(c2ccccc2)N1", "AC50": "100 µM (active)"}
{"smiles": "O=C(O)c1cccnc1", "outcome": "inactive"}
